# Compound activity as filed in PubChem BioAssay.
# PINK1 expr mod = PINK1 expression modulation; PINK1 immunofluorescence, high-content cytometry, 24 h; Potency, µM (highest dose often 76.6 µM), usual class: activators; 410,000 tested, 0.2% active; AID 624263; active = well fitted activation curve with a large enough effect; inconclusive = small, poorly fitted or top-dose-only effect; cell line not stated here; also: nearly all actives have a fitted effect of over 65% in size
#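 Readout is PINK1 immunofluorescence, quantified alongside mitochondrial, cell and nuclear markers by laser-scanning microplate cytometry. Cells from a stable line were exposed to compound titrations (5 concentrations) for 24 hours, with CCCP controls.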
# MCF10A rereplic = induces DNA re-replication in MCF 10a normal breast cells; 350,000 tested, 2.9% active; MCF 10A DNA re-replication, Hoechst nuclear intensity, 48 h; Potency, µM (highest dose often 46.1 µM), actives largely listed as activators; also: nearly all actives have a fitted effect of over 50% in size
# SW480 rereplic = inducers of DNA re-replication in SW480 colon cancer cells; Potency, µM (titrated, usually from 46.1 µM), most hits filed as activators; AID 624297; 340,000 tested, 1.8% active; SW480 DNA re-replication, Hoechst DNA content imaging, 48 h; also: nearly all actives have a fitted effect of over 55% in size
#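 Hoechst fluorescence of nuclei (405 nm excitation, 500-530 nm emission) measured by plate-scanning imager after 48 hr compound exposure at 37 C; re-replication scored as increased number of nuclei with elevated intensity.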
# 12-LOX inh = ALOX12 (human) lipoxygenase inhibition; P18054; purified 12hLO, xylenol orange hydroperoxide absorbance; Potency, µM (titrated, usually from 108 µM), actives largely listed as inhibitors; 580,000 tested, 1.1% active; AID 1671190
# Target sequence (P18054 whole entry, looked up): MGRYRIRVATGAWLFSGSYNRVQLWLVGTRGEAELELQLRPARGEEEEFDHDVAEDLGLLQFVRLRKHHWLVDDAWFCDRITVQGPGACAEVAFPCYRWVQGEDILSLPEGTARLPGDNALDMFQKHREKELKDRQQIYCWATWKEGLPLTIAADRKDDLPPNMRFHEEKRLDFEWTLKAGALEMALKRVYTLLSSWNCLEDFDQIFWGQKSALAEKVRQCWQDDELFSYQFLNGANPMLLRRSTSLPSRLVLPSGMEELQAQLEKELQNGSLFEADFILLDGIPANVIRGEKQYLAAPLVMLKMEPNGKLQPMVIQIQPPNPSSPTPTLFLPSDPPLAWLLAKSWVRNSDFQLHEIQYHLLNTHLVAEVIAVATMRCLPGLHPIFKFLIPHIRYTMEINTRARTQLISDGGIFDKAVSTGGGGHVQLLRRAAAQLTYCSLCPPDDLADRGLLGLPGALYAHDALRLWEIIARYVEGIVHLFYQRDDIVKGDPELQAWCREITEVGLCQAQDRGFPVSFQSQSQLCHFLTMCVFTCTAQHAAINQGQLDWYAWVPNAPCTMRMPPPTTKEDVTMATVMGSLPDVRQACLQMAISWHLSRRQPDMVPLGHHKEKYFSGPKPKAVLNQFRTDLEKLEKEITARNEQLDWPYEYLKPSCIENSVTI
#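 Purified human 12hLO at 150 nM in 25 mM Hepes, 0.01% Triton X-100, pH 7.0, preincubated 15 min at room temperature with compound. Reaction started with 40 uM arachidonic acid, 30 min at room temperature. Hydroperoxide measured by Fe-xylenol orange, 573/405 nm absorbance ratio.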
# KB-V1 MDR tox = kills drug-selected multidrug resistant KB-V1 cells. AID 1347076. KB-V1 MDR cells viability, CellTiter-Glo, 72 h. Potency, µM (series often up to 46.1 µM), usual class: cytotoxic. 400,000 tested, 3.4% active; also: nearly all actives have a fitted effect of over 60% in size
#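 Readout: CellTiter-Glo luminescence, 10 min after addition. Cells: KB-V1 MDR subline, 72 h at 37 degrees C with compound. Analysis: corrected, normalized data fitted to concentration-effect curves.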
# KB-3-1 cytotox = KB-3-1 parental cell cytotoxicity; KB-3-1 viability, CellTiter-Glo ATP luminescence, 72 h; Potency, µM (titrated, usually from 46.1 µM), most hits filed as cytotoxic; 400,000 tested, 1.4% active; also: nearly all actives have a fitted effect of over 60% in size
#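 Cytotoxicity measured as CellTiter-Glo luminescence after 72 h at 37 C. Compound titrations were pinned onto drug-naive KB-3-1 parental adenocarcinoma cells grown in DMEM with 10% FBS, and normalized data fitted to concentration-response curves.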
# A number is an active result; i = inactive; ? = inconclusive; nt = no result shown; ! = not confirmed by another sample. Shown are actives, neighbours in structure and some others; about 5.8% of the full set was active somewhere. Unless noted, calls follow the shape of the dose curve; as a rule, active = well fitted curve in the direction sought with a large enough effect; inconclusive = small, poorly fitted or top-dose-only effect, or another doubt; inactive = no such curve, though single readings can be large; an effect the other way counts as inactive or inconclusive.
SMILES,PINK1 expr mod,MCF10A rereplic,SW480 rereplic,12-LOX inh,KB-V1 MDR tox,KB-3-1 cytotox
COc1ccc(/C=C/C(=O)c2cc(F)ccc2OC(=O)c2ccccc2OC)cc1OC,i,13µM,?,i,3.3µM,5.2µM
COc1cccc(CNC(=O)C2CCN(S(=O)(=O)c3ccccc3)CC2)c1,i,i,i,i,20.6µM,i
Cn1c(=O)c2c(nc(NCCCN3CCOCC3)n2Cc2ccccc2)n(C)c1=O,nt,nt,nt,i,nt,nt
CC(=O)Nc1ccc(NS(=O)(=O)c2cc(-c3cnc(C4CC4)o3)ccc2C)cc1,i,i,i,i,?,i
CC(C)NC(=O)C(C#N)C(=O)c1cccc(NC(=O)NC2CC2)c1 (stereo unspecified),nt,nt,nt,i,nt,nt
N=C1C(c2nc3ccccc3s2)=C(O)CN1Cc1ccccc1,i,5.17µM,?,i,?,4.11µM
Fc1ccc(-c2cc(-c3ccccc3)nc(-n3cccn3)n2)cc1,i,18µM,i,i,i,i
O=S(=O)(CCN1CCOCC1)c1ccc(Cl)cc1,i,i,i,i,i,i
COCCN(CCOC)C(=O)c1cc2sc3ccccc3c2s1,i,i,i,i,i,i
COc1ccccc1-c1nnc(SCC(=O)Nc2oc(C)c3c(C)n[nH]c(=O)c23)n1C,i,i,i,i,i,i
Cc1cccc(N2CCN([C@H]3CS(=O)(=O)C[C@@H]3S(=O)(=O)c3ccc(Cl)cc3)CC2)c1C,nt,nt,nt,i,nt,nt
C=CCN(CC=C)C(=O)C1CCCN(C2CCN(C3Cc4ccccc4C3)CC2)C1 (stereo unspecified),nt,nt,nt,i,nt,nt
Cc1nc2ncnn2c(N2CCN(C(c3ccccc3)c3ccccc3)CC2)c1C,i,?,i,i,23.1µM,i
CN(C)c1ccc(NC(=O)CN2CCN(c3ccc([N+](=O)[O-])c4cnccc34)CC2)cc1,nt,nt,nt,i,nt,nt
O=C(COC(=O)c1cc([N+](=O)[O-])ccc1N1CCOCC1)Nc1ccc(Cl)cn1,i,?,?,i,13µM,?
COc1ccc(NC(NC(=O)c2ccc(OC)cc2)C(Cl)(Cl)Cl)cc1 (stereo unspecified),i,i,i,?,?,i
O=C(c1cc(F)cc(F)c1)N1CCOc2ccccc21,nt,nt,nt,i,nt,nt
CCN(Cc1ccc(OC)c(F)c1)C(=O)CCl,i,?,16µM,i,?,?
CCOC(=O)c1ccc(NC(=O)COc2ccccc2CNCCc2ccccc2)cc1,i,2.31µM,i,?,i,i
CCN(CC)c1ccc(C2NC(=O)c3ccccc3N2)cc1 (stereo unspecified),i,5.8µM,10µM,i,2.3µM,4.1µM
COc1ccc(Cl)cc1C(=O)Nc1ccccc1N1CCCCC1,i,i,i,i,i,i
O=C(O)c1ccccc1C(=O)NNc1ccc(Cl)cc1,i,4.6µM,i,?,i,i
COc1ccnc(Oc2ccc(F)cc2)c1C(=O)N/C=N/OCc1ccc(Cl)cc1Cl,nt,?,2.3µM,i,?,i
O=C(Nc1ccc(S(=O)(=O)N2CCCCC2c2cccnc2)cc1)c1ccc(Br)cc1 (stereo unspecified),i,nt,nt,i,12µM,?
CSCC[C@@H]1NC(=O)c2cc(NC(=O)Cn3ccc4ccccc43)ccc2NC1=O,nt,nt,nt,35.5µM,nt,nt
SMILES,PINK1 expr mod,MCF10A rereplic,SW480 rereplic,12-LOX inh,KB-V1 MDR tox,KB-3-1 cytotox
O=C(N/N=C/c1ccco1)c1ccc(N2CCCC2=O)cc1,i,?,i,i,i,i
CCCCOCCCNC(=O)C[C@@H]1C[C@@]2(C(=O)OCC)CCC=C2N(Cc2ccc(Cl)cc2Cl)C1=O,i,nt,nt,i,18µM,?
C/C(=N\Nc1ccc(C)c(Cl)c1)c1cccnc1,i,i,i,4.5µM,i,i
Cc1c(C(=O)Nc2cccc([N+](=O)[O-])c2)csc1-c1ccccc1,?,?,i,i,8.2µM,i
COc1c(Cl)cc(C(=O)Nc2ccccc2-c2ccccc2)cc1Cl,i,?,i,i,14.6µM,20.6µM
CC(C)(C)C(=O)Nc1cccc(NC(=O)c2cc(Cl)ccc2F)c1,nt,nt,nt,i,nt,nt
O=C(O)c1ccc(N/N=C/c2cn(Cc3ccc(F)cc3)c3ccccc23)cc1,i,?,i,?,i,i
CC(C)(C)c1ccc(/C=N/NC(=O)Cc2ccc(Br)cc2)cc1,nt,nt,nt,i,nt,nt
CCCCCCCCN1C(=O)[C@H](CC(=O)NCc2cccc(C(F)(F)F)c2)C[C@@]2(C(=O)OC)CCCCC=C12,i,nt,nt,i,16µM,?
O=C1Nc2ccccc2/C1=C/C(=O)c1cccs1,i,20.6µM,?,?,i,i
COc1ccc(C2=CC3=C(Br)C(=O)C(C)(O)C(=O)C3=CO2)cc1 (stereo unspecified),i,i,i,nt,i,i
O=C(Nc1ccccc1[N+](=O)[O-])c1cc(S(=O)(=O)N2CCOCC2)cs1,i,23.1µM,?,i,nt,nt
CC(C)CC(NC(=O)C1CCCCC1)C(=O)N1CCN(c2ccccn2)CC1 (stereo unspecified),i,i,i,i,2.59µM,i
O=C(O)c1ccc(N2CC3CC(C2)c2cccc(=O)n2C3)c(NC(=S)Nc2ccc(Br)cc2)c1 (stereo unspecified),i,i,i,40µM,?,i
COc1ccc(CCn2c(NN)nc3c2c(=O)[nH]c(=O)n3C)cc1,i,?,15µM,i,?,13µM
CNC(=O)c1sc2nc(-c3ccc(OC)cc3)cn2c1C,i,i,i,i,i,i
CCc1ccc2oc(=O)cc(CN3CCN(CC(=O)N(C)C4CCCCC4)CC3)c2c1,nt,nt,nt,i,nt,nt
CCCn1c(=O)n(C)c(=O)c2c(SCC(=O)Nc3ccc4c(c3)OCO4)nc(C3CC3)nc21,nt,nt,nt,i,nt,nt
N#Cc1nnn2c1nc(N)c1c(F)cccc12,i,i,i,?,2.9µM,?
CCn1c(SCc2nc(-c3cccs3)oc2C)nnc1C1CC1,nt,nt,nt,i,nt,nt
COc1ccc(C2C=C(c3ccc(Cl)cc3)Nc3nc(-c4ccc(Cl)cc4)nn32)cc1 (stereo unspecified),16µM,nt,nt,5.6µM,?,?
Cc1ccc(C=Cc2ccccn2)cc1,i,nt,nt,i,i,i
COC(=O)c1c(NC(=O)CCCOc2ccc(C)cc2)sc2c1C(C(=O)OC)CC2 (stereo unspecified),i,nt,nt,i,nt,nt
COc1ccc(Oc2ccc(/C=C/C(=O)c3ccc(O)cc3)cc2[N+](=O)[O-])cc1,i,2.9µM,7.3µM,i,?,i
O=C(Nc1nc(-c2ccccn2)cs1)c1ccc(F)c(S(=O)(=O)N2CCOCC2)c1,i,i,?,i,?,?
CCOC(=O)c1cccn1C1C(=O)N(Cc2ccc(Cl)nc2)c2c(F)cccc21 (stereo unspecified),nt,nt,nt,56.2µM,nt,nt
Cc1cccnc1NC(=O)c1c(O)c2ccccc2n(C)c1=O,i,?,i,i,7.3µM,i
CC1CCN(CCCNC(=O)c2ccc3c(=O)n(CCc4ccccc4)c(=O)[nH]c3c2)CC1,i,i,i,i,i,?
COc1cc(C(=O)NCc2cc(C)nc3ccccc23)cc(OC)c1OC,i,i,i,i,i,i
